Screens: PubChem, National Center for Advancing Translational Sciences (NCATS)
Tau filament bind: tau filament binding | P10636 | recombinant tau filaments, thioflavin S fluorescence, 15 h; filaments grown with octadecylsulfate alongside compound | Potency, µM (doses to about 57.1 µM) | 2% of 71,000 active;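 note: actives lower thioflavin S fluorescence by blocking filaments or displacing dye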
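ThS-based fibril read: tau 1 uM final, inducer ODS 30 uM final, 37 C for 15 h, ex 450/em 510 nm.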
ERK AVP inh: blocks ERK signaling stimulated by vasopressin. HEK293-V1b, vasopressin-stimulated pERK AlphaScreen. Potency, µM (titrated, usually from 57.5 µM), hits mostly inhibitors. 0.99% of 72,000 active; note: nearly all actives have a fitted effect of over 55% in size
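HEK293 cells stably expressing V1b receptor, seeded overnight in 1% FBS, were treated with compounds for 30 min at 37C, then stimulated 5 min with 25 nM vasopressin; phospho-ERK read by AlphaScreen SureFire after lysis.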
ALOX15 inhib: 15-hLO (ALOX15) enzyme inhibition; P16050; purified 15hLO-1, xylenol orange hydroperoxide absorbance; Potency, µM (doses to about 57.1 µM), usual class: inhibitors; 1.4% of 74,000 active; AID 887; note: nearly all actives have a fitted effect of over 55% in size
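40 nM 15hLO-1 + cpd, 15 min RT; start w/ 50 uM AA (final), 6 min RT; stop/detect w/ 200 uM XO + 300 uM Fe(II) in 50 mM H2SO4, 30 min; A573/A405. Buffer 25 mM Hepes pH 7.5, 0.01% Triton X-100. No-enzyme wells as negative control.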
Pol III holo inh: blocks replication by bacterial DNA polymerase III holoenzyme. 0.25% of 71,000 active. reconstituted DNA polymerase III holoenzyme replication, biochemical. AID 603. Potency, µM (titrated, usually from 57.1 µM)
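Reconstituted *E. coli* holoenzyme (0.35 nM Pol III, 1 nM beta, 154 nM SSB, 2 nM primase) was preincubated with compound for 15 min at RT. Synthesis on 1.4 nM ssM13Gori ran 35 min, then was stopped with PicoGreen/EDTA and read as dsDNA fluorescence.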
PK Bst: pyruvate kinase (B. stearothermophilus) modulation; purified pyruvate kinase, luminescence ATP production; ribose 5-phosphate activator present at AC10; Potency, µM; 1.2% of 51,000 active; AID 361; in the data active = potency below about 11 µM; inconclusive = mostly about 12 µM to 25 µM;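 the screen sought inhibitors and activators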
Luciferase inh: inhibitors of firefly luciferase; P08659; purified firefly luciferase, luminescence, 8 min; Potency, µM (highest dose often 57.1 µM), hits mostly inhibitors; 2.2% of 72,000 active; note: nearly all actives have a fitted effect of over 40% in size
Target sequence (P08659 whole entry, looked up): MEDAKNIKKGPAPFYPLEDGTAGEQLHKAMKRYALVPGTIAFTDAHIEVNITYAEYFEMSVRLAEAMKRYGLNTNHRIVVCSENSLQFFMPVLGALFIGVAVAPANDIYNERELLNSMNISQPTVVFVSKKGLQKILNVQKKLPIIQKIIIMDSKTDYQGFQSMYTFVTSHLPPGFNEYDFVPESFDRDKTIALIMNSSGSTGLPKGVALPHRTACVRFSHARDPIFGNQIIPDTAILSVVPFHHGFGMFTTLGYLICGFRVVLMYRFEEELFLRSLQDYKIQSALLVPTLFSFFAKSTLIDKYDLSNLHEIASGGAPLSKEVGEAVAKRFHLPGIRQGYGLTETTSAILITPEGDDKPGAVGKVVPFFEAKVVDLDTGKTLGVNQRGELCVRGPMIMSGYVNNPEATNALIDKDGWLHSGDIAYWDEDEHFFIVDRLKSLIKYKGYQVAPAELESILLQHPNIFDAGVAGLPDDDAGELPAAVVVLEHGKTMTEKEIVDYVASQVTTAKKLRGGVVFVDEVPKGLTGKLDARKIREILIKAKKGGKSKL
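Here, luciferase activity is measured as luminescence following an 8 min room-temperature reaction at 10 uM ATP, pH 7.2. Every library sample is titrated.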
Each line names hits and unclear results; the compound was inactive in the other large screens. This is a sample that favours compounds with a hit; in the whole collection about 6% have one here. Unless noted, calls come from the whole dose curve; as a rule, active = well fitted curve in the direction sought with a large enough effect; inconclusive = small, poorly fitted or top-dose-only effect, or another doubt; inactive = no such curve, though single readings can be large; an effect the other way counts as inactive or inconclusive.

CC(C)CC(=O)Nc1cccc(-c2cn3ccsc3n2)c1	ERK AVP inh 15.8µM, Luciferase inh 15.8µM
O=C(Oc1ccccc1)N1CCC[C@@]2(CCN(c3ccccc3)C2)C1	none (no result: PK Bst)
COc1ccccc1-c1nccc(NCc2cccs2)n1	ERK AVP inh inconclusive, ALOX15 inhib 10µM (no result: PK Bst)
COCCn1c(C)cc(C(=O)COC(=O)c2ccc3ncsc3c2)c1C	ERK AVP inh inconclusive, ALOX15 inhib inconclusive, Luciferase inh 25µM (no result: PK Bst)
CCC(C)[C@@H](C(=O)Nc1ccc2c(c1)OCO2)N1Cc2ccccc2C1=O (some centres not stated)	Tau filament bind 25.1µM, ERK AVP inh inconclusive (no result: PK Bst)
COc1ccccc1-c1cc(C(=O)Nc2cccnc2)no1	Luciferase inh 13µM
CCN1C(C)=C(C(=O)OC)C(c2ccccc2)N2C(=O)[C@](O)(C(=O)OC)CC(C#N)=C12 (some centres not stated)	none (no result: Tau filament bind, Pol III holo inh, PK Bst, Luciferase inh)
O=C(NCc1ccncc1)C12CC3CC(CC(C3)C1)C2	none
CS(=O)(=O)Nc1cccc(-c2ccc3ncnc(NC4CC4)c3c2)c1	ERK AVP inh inconclusive (no result: PK Bst)
CN=C1c2ccccc2CN1c1cccc(C(=O)OC)c1	ERK AVP inh inconclusive
Nc1nc(Cl)nc2c1ncn2[C@@H]1O[C@@H](CO)[C@@H](O)[C@H]1O	ERK AVP inh 13µM (no result: PK Bst)
Nc1c(C(=O)c2ccc(F)cc2)oc2ccccc12	Tau filament bind inconclusive
FC(F)(F)c1ccccc1-c1nccc(NCc2cccs2)n1	none (no result: PK Bst)
Cc1ccc(NC(=O)c2ccc3ccccc3n2)nc1	PK Bst 6.9, Luciferase inh 6.3µM
CNC(=O)[C@@H]1O[C@@H](n2cnc3c(NCc4cccc(I)c4)ncnc32)[C@H](O)[C@@H]1O	ERK AVP inh inconclusive (no result: PK Bst)
COc1ccc(-n2nc3cc(C)c(NC(=O)CC(C)C)cc3n2)cc1	none (no result: PK Bst)
c1ccc(-c2cn3c4c(sc3n2)CCCC4)cc1	PK Bst 0.326, Luciferase inh 0.398µM
Clc1cccc(-c2nc(-c3ccccn3)no2)c1	PK Bst 3.3, Luciferase inh 2.5µM
Cc1ccc(-c2nc(-c3ccccn3)no2)cc1Cl	PK Bst 0.54, Luciferase inh 0.4µM
C[Si](C)(C)C#Cc1ccccc1NC(=S)Nc1ccccc1	Tau filament bind inconclusive (no result: ALOX15 inhib, PK Bst, Luciferase inh)
COc1ccc(N2CSC3=C(C#N)C(c4ccc(OC)c(OC)c4)CC(=O)N3C2)c(OC)c1 (configuration not stated)	Tau filament bind 20µM, ERK AVP inh inconclusive, ALOX15 inhib 4µM (no result: PK Bst)
CCCN1Cc2cccc(C(=O)Nc3ccc(CN4CCCC4)cc3)c2C1=O	Luciferase inh 20µM
Nc1ccc(S(N)(=O)=O)cc1	none (no result: PK Bst)
C=CCC1(O)C=CCC2C3C4C(OC(C)(C)C)C2C1C34 (configuration not stated)	none (no result: Tau filament bind, Pol III holo inh, PK Bst, Luciferase inh)
O=C1c2ccccc2-c2nc3ncnn3c(-c3ccccc3Cl)c21	Tau filament bind 12.6µM (no result: PK Bst)
CCCC[C@@H]1C[C@H]1C(NC(=O)c1ccco1)c1ccccc1 (some centres not stated)	none (no result: ALOX15 inhib, PK Bst, Luciferase inh)
CCOc1cccc(C(=O)Nc2cccc(-c3nc4ncccc4o3)c2C)c1	ERK AVP inh 13µM (no result: PK Bst)
CCOc1ccc(NC(=O)c2cccc3c2C(=O)N(Cc2cccnc2)C3)cc1	PK Bst 4.16, Luciferase inh 3.98µM
CCOc1ccc(C2C(C#N)=C(N)SC(N)=C2C#N)c(OCC)c1	ERK AVP inh inconclusive, ALOX15 inhib 10µM
CCCCN(CC)S(=O)(=O)c1cccc2cccnc12	none (no result: ERK AVP inh, PK Bst)
COc1ccccc1-c1nccc(Nc2ccc(F)cc2)n1	Tau filament bind 16µM (no result: PK Bst)
CCc1cc2c(nc1CC)CCN(CC/C(C)=N/OC[C@@H](O)[C@@H]1O[C@@H]3OC(C)(C)O[C@@H]3[C@H]1O)C2	none (no result: Tau filament bind, Pol III holo inh, PK Bst)
C=CCn1c(SCC(=O)Nc2ccc(NC(=O)c3ccco3)c(OC)c2)nnc1-c1ccncc1	Tau filament bind 13µM
COc1ccc(N2CSC3=C(C#N)C(c4cc(OC)c(OC)cc4OC)CC(=O)N3C2)c(OC)c1 (configuration not stated)	Tau filament bind inconclusive, ALOX15 inhib inconclusive (no result: PK Bst)
CCOc1ccc(N2Cc3ccccc3C2)cc1	Tau filament bind 15.8µM, Luciferase inh 10µM (no result: PK Bst)
CON(C)C(=O)c1nnc2c3ccccc3n(S(=O)(=O)c3ccc(C)cc3)c2n1	none (no result: Tau filament bind, Pol III holo inh, PK Bst)
CCN(CC)S(=O)(=O)c1cc(C(=O)Nc2ccccc2C(=O)O)ccc1OC	Luciferase inh 20µM (no result: PK Bst)
Cn1cccc1Cc1nnc(SCC(=O)Nc2nccs2)n1CCc1ccccc1	ERK AVP inh 15.8µM, ALOX15 inhib inconclusive (no result: PK Bst)
Nc1c(S(=O)(=O)O)cc(Nc2ccc(Nc3nc(Cl)nc(Nc4ccc(S(=O)(=O)O)cc4)n3)c(S(=O)(=O)O)c2)c2c1C(=O)c1ccccc1C2=O	ERK AVP inh inconclusive, ALOX15 inhib inconclusive, Pol III holo inh 40µM (no result: PK Bst)
COc1ccc(NC(=O)NCCN2CCN(c3cccc(Cl)c3)CC2)cc1	none (no result: PK Bst)
CC(=O)Nc1ccccc1-c1ccc(C)o1	none
CCN(CC)S(=O)(=O)c1cc(C(=O)Nc2ccc(Cl)cn2)ccc1C	ERK AVP inh inconclusive, Luciferase inh 7.9µM (no result: PK Bst)
Cc1cc([C@](C)(N)C(=O)O)ccc1P(=O)(O)O	Luciferase inh 25.1µM (no result: PK Bst)
O=C(c1cccc(F)c1)N1CCC2(CC1)CCN(c1cccc(-c3ccccc3)c1)CC2	Tau filament bind 25.1µM (no result: PK Bst)
COCCNC(=O)c1cc(-c2cccc(OC)c2)on1	PK Bst inconclusive, Luciferase inh inconclusive
COc1ccc(C2CC(=O)c3cnc(NC(=O)c4ccccc4OC)nc3C2)c(OC)c1 (configuration not stated)	ERK AVP inh 10µM
c1ccc2c(N3CCNCC3)nc(-c3ccoc3)nc2c1	none (no result: PK Bst)
Cc1c2ccccc2c(CSC(=N)N)c2ccccc12	none (no result: PK Bst)
CCCn1c(C)nc2c(Nc3ccccc3)nc(C)nc21	ERK AVP inh inconclusive (no result: PK Bst, Luciferase inh)
CCC(=O)Nc1cccc(-c2cn3ccsc3n2)c1	Luciferase inh inconclusive
